Assay outcomes as filed in PubChem BioAssay.
hcDAF12 agonist: activators of H. contortus DAF-12 nuclear receptor. HEK293 hcDAF-12 lit1-tk-luc reporter, luminescence; 0% DMSO, 100% Δ7-dafachronic acid. activation, % at 6.8 µM. 370,000 tested, 1.4% active. AID 652067;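 active = activation above the mean of all tested compounds plus 3 SD, cut at about 5.5% in these data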;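 also: 100% = response to 3 µM Δ7-dafachronic acid high control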
Wee1 stabilizer: inhibitors of human Wee1 degradation; P30291; AID 1321; HeLa Luc-Wee1K328M stability, luciferase luminescence; 100% = proteasome inhibitor MG132 effect; 220,000 tested, 1.2% active; reporter increase, % at 5 µM;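 active = activation above the mean of all tested compounds plus 3 SD, set per screening run, cut at about 8.8% in these data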;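 also: cells exposed to compound for 20 h before luminescence read; 0% = DMSO alone and 100% = MG132 at 30 µM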
Target sequence (P30291 whole entry K328M): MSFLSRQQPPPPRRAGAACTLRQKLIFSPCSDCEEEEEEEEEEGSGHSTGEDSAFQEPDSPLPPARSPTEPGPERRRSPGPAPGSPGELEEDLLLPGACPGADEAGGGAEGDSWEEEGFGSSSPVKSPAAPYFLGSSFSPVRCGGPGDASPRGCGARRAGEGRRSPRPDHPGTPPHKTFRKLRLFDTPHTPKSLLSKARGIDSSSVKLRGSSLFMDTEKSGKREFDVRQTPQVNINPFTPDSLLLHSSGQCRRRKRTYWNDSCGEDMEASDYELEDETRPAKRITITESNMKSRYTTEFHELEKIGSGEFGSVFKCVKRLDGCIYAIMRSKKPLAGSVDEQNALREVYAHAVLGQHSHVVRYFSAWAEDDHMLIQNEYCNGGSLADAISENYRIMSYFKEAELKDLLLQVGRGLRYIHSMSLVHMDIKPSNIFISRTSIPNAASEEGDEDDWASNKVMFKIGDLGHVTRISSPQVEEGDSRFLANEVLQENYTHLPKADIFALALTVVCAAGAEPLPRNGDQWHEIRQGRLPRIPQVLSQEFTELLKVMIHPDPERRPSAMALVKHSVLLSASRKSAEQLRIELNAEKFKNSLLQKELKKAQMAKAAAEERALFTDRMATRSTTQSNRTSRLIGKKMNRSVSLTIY
DAX1 inh-1: inhibitors of human orphan nuclear receptor DAX1 (NR0B1); inhibition, % at 6.75 µM; 340,000 tested, 0.99% active; HEK293 Gal4-DAX1 luciferase reporter, luminescence; P51843;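 active = inhibition above the mean over all tested compounds plus 3 SD, cut at about 4.2% in these data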;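 also: 0% = DAX1-transfected cells with DMSO and 100% = empty-vector control cells with DMSO; inhibition shows as a rise in luminescence from relieved DAX1 repression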
hgDAF12 agonist: activates the H. glycines DAF-12 receptor ligand-binding domain; 370,000 tested, 1.8% active; HEK293 GAL4-hgDAF12 UAS-luciferase reporter, agonist luminescence; normalized to butyrate control; activation, % at 6.8 µM; AID 687014;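 active = activation above a cutoff set at the mean of all screened compounds plus 3 SD, cut at about 10% in these data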;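 also: 0% = DMSO wells and 100% = sodium butyrate wells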
DAX1 inh-2: DAX1 (NR0B1) inhibition, primary screen; HEK293T StAR-luciferase reporter, SF-1/DAX-1 repression relief; inhibition, % at 6.8 µM; 370,000 tested, 1.1% active;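 active = inhibition above the mean over all tested compounds plus 3 SD, cut at about 3.6% in these data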;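 also: 0% = DAX-1 cells with DMSO and 100% = cells lacking DAX-1 with DMSO; higher inhibition means more luminescence from relief of DAX-1 repression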
ssDAF12 agonist: activates DAF-12 receptor from parasite S. stercoralis; HEK293 ssDAF-12/GRIP1 lit1-tk-luc reporter, luminescence; % of 3 µM dafachronic acid response; activation, % at 6.8 µM; 370,000 tested, 1% active; AID 652126;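 active = activation above the mean over all tested compounds plus 3 SD, cut at about 0.9% in these data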;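 also: 0% = DMSO-only wells and 100% = 3 µM delta7-dafachronic acid wells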
An asterisk follows results filed as active; x = no result given. Compounds with a hit are over-represented: about 4.6% of the library has one in this group of screens.

SMILES	hcDAF12 agonist	Wee1 stabilizer	DAX1 inh-1	hgDAF12 agonist	DAX1 inh-2	ssDAF12 agonist
CCOC(=O)c1c(-c2ccccc2)csc1NC(=O)c1ccc(S(=O)(=O)N2CCOCC2)cc1	0	-1	2	11*	0	-1
C[C@@H](NC(=O)[C@@H]1Cc2ccccc2CN1)C(=O)Nc1ccc2c(c1)OCO2	-1	x	5.2*	3	1	-1
Cc1cc(C)cc(NC(=O)CSc2nnc(CN3CCOCC3)n2C)c1	-2	0	4.4*	3	-1	-1
CN(C)c1nc(Cl)nc(NCCOc2ccccc2)n1	0	0	4.3*	-2	0	-1
Cc1ccc(S(=O)(=O)NCCC(=O)NCCc2ccc(S(N)(=O)=O)cc2)cc1C	0	x	0	-2	0	-1
O=C(CC(=O)c1ccccc1)c1ccccc1	1	x	2	11*	3.6*	-1
Cn1c(-c2ccccc2)n[nH]c1=S	-1	1	0	0	-1	-2
O=C(NCCCN1CCOCC1)c1cc(-c2ccccc2)nc2ccccc12	0	x	1	2	0	0
Cc1cc(-c2nnc(CCC(=O)NCc3ccc(F)c(F)c3)o2)no1	0	3	4.3*	3	0	1.9*
Fc1cccc2sc(Nc3nnc(-c4ccco4)o3)nc12	4	0	0	13*	2	0
COc1ccc(C2NN=C(c3ccc(C)cc3)S2)cc1 (centres undefined)	4	x	4	10	2	0
CCOC(=O)c1ccc(NC(=S)Nc2cccc(C)n2)cc1	-1	-2	-1	-1	0	-1
O=C(Oc1ccc(-c2cnc3ccccc3n2)cc1)c1ccc(Br)o1	2	-2	0	9	1	-1
CC(C)c1ccc(C2c3[nH]c4ccccc4c3C[C@H]3C(=O)N(c4ccccc4C(=O)N4CCC(C(=O)O)CC4)C(=O)N23)cc1 (some centres undefined)	5.8*	x	3	4	0	-1
COc1ccc2c(c1)CC/C(=C\c1ccc(C)o1)C2=O	3	2	4.9*	7	2	-1
Cc1c(C(=O)Nc2nc3ccccc3[nH]2)cccc1[N+](=O)[O-]	5	6	2	8	2	1.5*
CCCCCCn1c(=O)n2n(c1=O)C[C@]1(OC(=O)NCc3ccco3)CN(S(=O)(=O)c3ccc(C)cc3)C[C@]1(O)C2	0	x	0	-2	0	-1
O=C(N/N=C/c1c[nH]c2ccccc12)c1[nH]c2ccc(Br)cc2c1-c1ccccc1	4	-1	1	-2	2	1.4*
CC(C)(C)c1ccc(C(=O)Nc2cc(Cl)c(F)cc2C(=O)O)cc1	-1	x	x	4	x	0
N#Cc1c(Cl)c(Cl)c2nnc(-c3ccc(Br)cc3)n2c1Cl	3	-3	x	2	-1	1.2*
Cc1ccc(-c2nnc(-c3cccs3)o2)cc1	8.8*	4	2	11*	4.4*	1.4*
C/C(CC(=O)NC(C)(C)C)=N\NC(=O)c1ccccc1N	2	5	4.7*	10	3	0
CSc1nnc(N2C(=O)C(O)=C(C(=O)c3ccco3)C2c2ccc(F)cc2)s1 (centres undefined)	4	x	1	8	4.2*	-1
CCCC(=O)OCC(=O)Nc1ccc(N=Nc2ccccc2)cc1	5.7*	1	3	11*	3	0
COc1ccc(OC)c(C(=O)N/N=C/c2ccccn2)c1	1	x	4.6*	8	0	-1
SMILES	hcDAF12 agonist	Wee1 stabilizer	DAX1 inh-1	hgDAF12 agonist	DAX1 inh-2	ssDAF12 agonist
CCN(CC)c1ccc(NC(=O)Nc2ccccc2)cc1	5	x	1	12*	2	0
O=C(O)c1cccc(N/N=C/c2cc(Br)cc(Br)c2O)c1	2	-1	1	6	1	0
COC(=O)[C@H](CC(C)C)N(CCCc1cn(Cc2ccc(C)cc2)nn1)S(=O)(=O)c1ccc(F)cc1Br	-3	x	x	-6	-2	-2
CC1CCCC=CC2CC(OC(=O)CN(C)C)CC2C(O)C=CC(=O)O1 (centres undefined)	-2	x	-2	-8	4.5*	-2
CCC(C)CN1C(=O)CSCC1(C)C(=O)NC(C)C (centres undefined)	-2	x	x	0	0	-1
CC(NC(=O)CCN1C(=O)c2ccccc2C1=O)c1ccc2c(c1)CCCC2 (centres undefined)	1	0	-1	-1	0	-1
CC(=O)c1ccc(Nc2nc(-c3cccnc3)cs2)cc1	4	x	1	5	-1	0
Nc1ccc2oc3ccc(N)cc3c(=O)c2c1	5.6*	5	0	11*	4.2*	1
O/N=C(/CCc1ccccc1)c1ccc2c(c1)OCCO2	2	1	1	11*	3	-1
Cc1ccc(-c2nc3ccccc3o2)cc1NC(=O)c1ccc2c(c1)OCO2	4	1	2	11*	3.6*	2.0*
OC1CCN(Cc2ccc(OCc3ccccc3)cc2)CC1	6.3*	x	2	11*	2	0
COC(=O)c1ccccc1NC(=O)CNc1ccc(F)c(S(=O)(=O)N2CCOCC2)c1	-2	x	1	-3	1	-1
O=[N+]([O-])c1ccc(-c2cn3ccccc3n2)cc1	2	x	x	7	2	0
ClCCn1cnc2c(SCc3ccccc3Cl)ncnc21	-1	x	-4	-2	-3	-1
Cc1cc(N2CCN(CCO)CC2)n2nc(C)nc2n1	-1	x	x	5	0	0
NC(=O)C1CC(=O)N(c2ccc(OCc3ccc([N+](=O)[O-])cc3)cc2)C1 (centres undefined)	2	x	0	8	1	-1
COc1ccccc1C(=O)NC(=O)COC(=O)Cc1ccccc1[N+](=O)[O-]	0	x	0	0	0	-1
Cc1oncc1C(=O)Nc1ccc2ccccc2c1	3	x	0	9	3.8*	0
COc1cccc(=O)c2c(C)n(CC(=O)c3ccccc3)c(C)c12	1	-3	-1	-1	0	1.5*
Cc1ccc(NC(=O)Nc2ccc3c(c2)N(C)C(=O)CS3)nc1	-3	4	-3	-4	-1	-2
COc1ccc2c(c1)c(C(C)=O)c(C)n2-c1ccccc1OC	-1	x	2	-1	0	-1
O=C(c1cc2ccccc2oc1=O)N(Cc1ccccc1F)C1CCS(=O)(=O)C1 (centres undefined)	5.8*	x	1	5	2	-1
Cc1ccc(Nc2nnc(SCC(=O)c3ccc(O)cc3O)s2)cc1	2	x	0	2	0	-1
